Active and inactive are the calls of the source.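 How the source made its calls, unless noted: active means visual image review flags a hit and inhibition of aggregation exceeds 20%; inconclusive means visual hit but inhibition at or below 20%; inactive means no hit on visual image review.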
Columns and labels:
[1] = inhibitors of TNFa-induced NFkB p65 translocation, primary screen, imaging, HUVEC, MLSMR starter and 10KST1 sets (AID 438;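 active means inhibition above 20% together with a positive visual image hit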;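 further: compound added about 3h40 before a 20 min TNFalpha stimulation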;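 on inhibition: signal is the nuclear over cytoplasmic p65 intensity ratio per well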); conditions: HUVEC TNFa-induced p65 nuclear translocation; cell count: measured here: nuclei count (cytotoxicity indicator), at 2.08 µM; inhibition: at 2 µM, stronger effect = higher value, 0% TNFa-plus-vehicle, 100% no-TNFa wells
[2] = reduction of polyQ htt aggregates in cells – imaging, exon1htt(103Q)mCFP cells, high-content imaging, primary screen (AID 483); conditions: exon1htt(103Q)mCFP cell line, aggregate imaging, at 2 µM; inhibition of aggregation: stronger effect = higher value; nuclei count: measured here: cell count, toxicity;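 further: compound exposure lasted 3 days before fixation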;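 on nuclei count: percent of the per-plate median nuclei count of sample wells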
[3] = endothelial E-selectin expression blockers – imaging, HUVEC, immunofluorescence, MLSMR starter and 10KST1 sets, primary screen (AID 487;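 active means visually confirmed hit in the image check and inhibition above 20%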;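 on inhibition: signal is fraction of cell area covered by stained E-selectin grains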;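 on nuclei count: 100% = median nuclei count of all wells on the same plate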); conditions: HUVEC TNFalpha-induced E-selectin immunofluorescence imaging, at 2 µM; inhibition: stronger effect = higher value; nuclei count: measured here: cell number, toxicity
[4] = target: Voltage-gated potassium channel subunit beta-2 (Rattus norvegicus) (UniProt P62483); experiment: inhibitors of rat Kvbeta2 reductase activity – biochemical, NADPH fluorescence, primary screen (AID 622;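 active means fluorescence slope higher than the sample average by over 3 SD, cut at about -0.22 in these data, passing the limit was not always enough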;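 further: slope of raw intensity against log time taken from 70 to 1610 s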); conditions: recombinant KvBeta, 4-cyanobenzaldehyde reduction, at 10 µM, stronger effect = higher value
Sequence of Voltage-gated potassium channel subunit beta-2 (Rattus norvegicus) (P62483 whole entry, looked up): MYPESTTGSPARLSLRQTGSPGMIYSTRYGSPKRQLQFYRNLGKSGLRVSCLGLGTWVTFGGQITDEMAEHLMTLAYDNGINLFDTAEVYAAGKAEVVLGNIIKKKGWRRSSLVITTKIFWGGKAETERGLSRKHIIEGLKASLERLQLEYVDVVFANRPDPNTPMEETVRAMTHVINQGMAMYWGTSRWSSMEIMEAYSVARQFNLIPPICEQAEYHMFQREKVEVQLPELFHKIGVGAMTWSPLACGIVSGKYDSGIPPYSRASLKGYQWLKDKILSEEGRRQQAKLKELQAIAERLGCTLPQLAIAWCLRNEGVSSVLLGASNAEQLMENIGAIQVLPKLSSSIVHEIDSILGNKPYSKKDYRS

[5] = target: Voltage-gated potassium channel subunit beta-2 (Rattus norvegicus) (UniProt P62483); experiment: enhancers of rat Kvbeta2 NADPH turnover – biochemical, NADPH fluorescence, primary screen (AID 623;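 active means NADPH fluorescence slope more negative than the mean of all samples by about 3 SD, 99.7% confidence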;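 further: fluorescence intensity change per second fitted from 20 to 320 s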); conditions: Recombinant KvBeta, NADPH fluorescence decrease slope, 10 min; at 10 µM; stronger effect = lower value
[6] = target: Alpha-2C adrenergic receptor (Homo sapiens) (UniProt P18825); experiment: compounds altering alpha2C-coupled GIRK flux – cell-based, HEK293 alpha2C/GIRK1/2, thallium flux, primary screen (AID 624;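 active means fluorescence slope after compound addition differing from the mean of all screened samples at 99.7% confidence, in either direction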;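 further: slope of fluorescence ratio to pre-addition baseline per second over 15 to 24 s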); conditions: thallium flux BTC fluorescence, at 10 µM, actives lie on both sides
Sequence of Alpha-2C adrenergic receptor (Homo sapiens) (P18825 whole entry, looked up): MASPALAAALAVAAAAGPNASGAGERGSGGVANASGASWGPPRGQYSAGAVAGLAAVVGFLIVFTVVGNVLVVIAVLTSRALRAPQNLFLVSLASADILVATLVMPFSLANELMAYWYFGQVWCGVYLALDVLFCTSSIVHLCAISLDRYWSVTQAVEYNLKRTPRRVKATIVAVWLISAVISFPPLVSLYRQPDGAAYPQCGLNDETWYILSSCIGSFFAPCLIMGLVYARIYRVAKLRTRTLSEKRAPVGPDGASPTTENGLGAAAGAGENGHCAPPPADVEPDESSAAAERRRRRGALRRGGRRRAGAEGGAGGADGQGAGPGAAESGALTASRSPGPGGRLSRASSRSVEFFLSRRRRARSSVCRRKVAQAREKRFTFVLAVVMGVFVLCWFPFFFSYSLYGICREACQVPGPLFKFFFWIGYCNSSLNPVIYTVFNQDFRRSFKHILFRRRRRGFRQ

[7] = blockers of RIG-like receptor reporter activation – cell-based, Sendai virus stimulus, luciferase, 10K MLSCN set, TLR/RLR signaling modifier project, primary screen (AID 602276;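 active means inhibition at or above 50% at 10 µM; inactive means inhibition below 50%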;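 further: firefly luciferase from ISG56 promoter only with Renilla not read in this screen; 0% = Sendai virus plus DMSO and 100% = medium plus DMSO without virus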); conditions: HEK293 RL24 IRF3 luciferase reporter, at 10 µM, stronger effect = higher value
[8] = TLR3 IRF3 reporter activation blockers – cell-based, poly I:C stimulus, luciferase, 10K MLSCN set, primary screen (AID 602277;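 active means inhibition of the reporter signal at or above 50%; inactive means inhibition below 50%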); conditions: HEK293-TLR3 RL24 IRF3 luciferase reporter, at 10 µM, stronger effect = higher value

Compound | cell count [1] | inhibition [1] | inhibition of aggregation [2] | nuclei count [2] [%] | inhibition [3] | nuclei count [3] [%] | fluorescence slope [4] | NADPH fluorescence slope [5] | slope [6] | inhibition [7] | inhibition [8]
COc1ccc2nc(CC(C)(C)CC(=O)O)c[n+]([O-])c2c1 | 377 | -1% (inactive) | -0.5% (inactive) | 110 | -11.7% (inactive) | 94 | -0.587 (inactive) | -1.8e-05 (inactive) | 0.0065 (inactive) | 10.6% (inactive) | 29.8% (inactive)
CCOc1ccc(N(CC(=O)Nc2cccc(OC)c2)S(=O)(=O)c2c(C)noc2C)cc1 | 490 | -7.9% (inactive) | 18.7% (inactive) | 67 | -27% (inactive) | 109 | -0.518 (inactive) | -2.7e-05 (inactive) | 0.00799 (inactive) | 24.2% (inactive) | 22.1% (inactive)
Cc1cc(C(=O)Nc2ccccc2C#N)n(-c2ccccc2)n1 | 763 | 7.7% (inactive) | 19.6% (inactive) | 88.3 | 27.3% (inactive) | 108 | -0.556 (inactive) | 2.9e-05 (inactive) | 0.00747 (inactive) | -2.18% (inactive) | 20.7% (inactive)
COC(=O)c1ccc(C)c(NS(=O)(=O)c2ccc3c(c2)OCCO3)c1 | 263 | 12.5% (inactive) | 22.6% (inactive) | 56.8 | -60.4% (inactive) | 94 | -0.393 (inactive) | -5.8e-05 (inactive) | 0.00526 (inactive) | 43.8% (inactive) | 58.5% (active)
Cn1nnnc1SCc1cn2cccnc2n1 | 227 | 0.3% (inactive) | 9.5% (inactive) | 97.2 | -25.9% (inactive) | 117 | -0.106 (inactive) | 2.9e-05 (inactive) | 0.00615 (inactive) | 9.85% (inactive) | 9.08% (inactive)
CC(C)(Oc1ccc(Cl)cc1)C(=O)NC1CCSC1=O (centres undefined) | 620 | -7.5% (inactive) | -23.8% (inactive) | 112 | -63.4% (inactive) | 103 | -0.502 (inactive) | -2.8e-05 (inactive) | 0.00406 (inactive) | 10.9% (inactive) | 15.9% (inactive)
Cc1cccc(C2CC(c3ccc(Br)cc3)Nc3nc(N)nn32)c1 (centres undefined) | 683 | -15.7% (inactive) | -3% (inactive) | 95.1 | -5.8% (inactive) | 105 | -0.443 (inactive) | -5.3e-05 (inactive) | 0.00633 (inactive) | 20.8% (inactive) | 25.1% (inactive)
Cc1ccc(S(=O)(=O)C(C#N)c2nc3ccccc3nc2N2CCCCC2)cc1 (centres undefined) | 273 | 10.9% (inactive) | 8.3% (inactive) | 98.6 | -0.3% (inactive) | 103 | -0.364 (inactive) | 2e-06 (inactive) | 0.00764 (inactive) | 11.2% (inactive) | 22.6% (inactive)
Cc1ccc(C(=O)CC2(O)C(=O)N(CN3CCOCC3)c3ccccc32)cc1 (centres undefined) | 396 | -8.1% (inactive) | -5.7% (inactive) | 103 | -52.9% (inactive) | 99.1 | -0.367 (inactive) | 8.1e-06 (inactive) | 0.00346 (inactive) | -4.62% (inactive) | 5.37% (inactive)
CCOc1cc(CN2CCN(C(=O)c3ccco3)CC2)ccc1OC | 403 | -3% (inactive) | 8.5% (inactive) | 88.9 | 44.9% (inactive) | 104 | -0.33 (inactive) | -1.5e-05 (inactive) | 0.00559 (inactive) | 11.7% (inactive) | 21.2% (inactive)
CC1(C)CC(CCNC(=O)c2ccco2)CC(C)(C)N1 | 387 | 2.3% (inactive) | 1.2% (inactive) | 86.4 | -91.3% (inactive) | 81.4 | -0.473 (inactive) | -1.8e-05 (inactive) | 0.00616 (inactive) | 12% (inactive) | 12.3% (inactive)
CC(C)Cc1cc(C(=O)Nc2c(F)cc(F)cc2Br)no1 | 783 | 7.4% (inactive) | -5% (inactive) | 114 | -4.5% (inactive) | 120 | -0.594 (inactive) | 3.8e-06 (inactive) | 0.00483 (inactive) | -6.27% (inactive) | 2.03% (inactive)
CN(CC(=O)N1CCCc2c1c(=O)oc1ccc(O)cc21)Cc1ccccc1 | 418 | 5.7% (inactive) | -21% (inactive) | 97.1 | -85.3% (inactive) | 117 | -0.258 (inactive) | -4.5e-05 (inactive) | 0.00473 (inactive) | 11.5% (inactive) | 27.4% (inactive)
O=C(c1cc(S(=O)(=O)N2CCOCC2)ccc1F)N1CCCc2ccccc21 | 555 | -26.9% (inactive) | -9.6% (inactive) | 102 | -44.9% (inactive) | 140 | -0.382 (inactive) | -4.2e-05 (inactive) | 0.00518 (inactive) | 12.6% (inactive) | 27.4% (inactive)

Source: PubChem BioAssay
